Measured values from PubChem BioAssay AID504375 (National Center for Advancing Translational Sciences (NCATS), 2011).
Hit rate of the full screen: of about 1,600 compounds, about 25 (2%) were called active. Roughly 7% stayed inconclusive and do not appear here. Calls come from the whole dose curve; as a rule, active = well fitted inhibition curve with a large enough effect; inconclusive = small, poorly fitted or top-dose-only effect, or effect the other way; inactive = no such curve, though single readings can be large or run the other way. Shown is part of a subset that was picked to be rich in actives.

These compounds were tested against Runt-related transcription factor 1 (Homo sapiens) + Core-binding factor subunit beta (Homo sapiens) (UniProt Q01196+Q13951) (assay: qHTS Assay for Compounds Blocking the Interaction Between CBF-beta and RUNX1 for the Treatment of Acute Myeloid Leukemia: Hit Validation with Orthogonal Assay). Settings: CBFbeta-RUNX1 binding orthogonal assay, biochemical; series mostly up to 41 µM; activity change, negative = inhibition: at the top concentration.
Excerpt: NIH Chemical Genomics Center [NCGC]
NIH Molecular Libraries Probe Production centers Network [MLPCN]
Assay Submitter (PI): Paul Liu
Core Binding Factor (CBF) abnormalities are associated with 20-25% of all acute myeloid leukemias (AML), of which 5-10% are further sub classified as acute myelomonocytic leukemia with eosinophilia, also known as M4Eo in the FAB classification scheme. This subtype of leukemia is usually associated with chromosome 16 inversion (p13:q22). Chromosome 16 inversion results in formation of the fusion oncogene CBFB-MYH11, which encodes the fusion protein CBF-beta-SMMHC.
It has been hypothesized that the interference of CBF-beta and RUNX1 binding could have therapeutic implications for patients with CBF mediated leukemias. We developed a CBF-beta and RUNX1 binding assay in AlphaScreenTM format and optimized it for high throughput screening to search for inhibitors. The goal of this project is to screen MLPCN's compound collection (MLSMR) for identifying the inhibitors of the interaction between CBF-beta and RUNX1 proteins as research probes. If these probes work well in the animal models, the ultimate goal of this project is to development a new drug treatment for this disease.
This assay can not be used to assess how apparent inhibitors interfere with protein binding, and whether inhibitors specifically bind to either protein. Disruption of this protein-protein interaction, through any mechanism, is the intended target activity.
The present data set was run to confirm the activity of hits from the primary screen using an orthogonal assay technology for measuring protein-protein interaction disruption.
A TR-FRET (time resolved fluorescence resonance energy transfer) assay was performed using the same assay buffer, protein concentrations and incubation times as described previously in the AlphaScreen assay, except that terbium (Tb+) labeled anti-his-antibody and XL665 linked streptavidin were used to capture the binding signal. The Tb+ labeled anti-his-antibody captures His(6)-CBF and XL665 linked streptavidin binds to biotin-RUNX1. The binding of RUNX1 to CBFbrings Tb+ and XL665 to proximity resulting in a TR-FRET signal. Briefly, in a white 384-well plate, 10 µl/well of mixture of biotin-RUNX1 and His(6)-CBFwere incubated with 10 µl/well buffer (positive control) or 10 µl/well compounds (negative control) for 20 min followed by an addition of 10 µl/well of Tb+ labeled anti-his(6)-antibody and XL665 linked streptavidin. After 90 min of incubation in the dark, the assay plate was measured in the Envision plate reader using TR-FRET detection mode. For the 1536-well plate format, 3 µl/well mixture of biotin-RUNX1 and His(6)-CBF (30 nM per protein) was incubated with 23 nl/well compound (dissolved in 100% DMSO) or the equivalent DMSO concentration (positive control) for 30 min followed by the addition of 1 µl/well of 0.44 ng Tb+ labeled anti-his(6)-antibody and 5 nM streptavodin-XL665. After 90 min of incubation, the assay plate was measured in the Envision plate reader.
The TR-FRET assay for detecting interaction between HIV-I Tat and […] was similarly performed with the recombinant full-length HIV-I Tat CLADE B and HIV-I Tat Biotin conjugated proteins supplied by Diatheva (Fano, Italy). Briefly, the His-CBF and Biotin-RUNX1 complex at a working concentration of 83.3 nM per protein were pre-incubated in assay buffer for 10 minutes on ice. Then HIV-I Tat or unlabeled CBF were added to reach final concentrations (Supplementary Figure 4b) and incubated for 5 minutes. Finally anti-His antibody and streptavidin-XL665 at a final concentration of 2.2 ng and 5 nM, respectively, were added to the plate, which was incubated for 1 hr prior to reading on the PerkinElmer Envision plate reader.
Keywords: MLSMR, MLPCN, NIH Roadmap, qHTS, NCGC, Core binding factor, CBF, CBF-beta, Acute myeloid leukemia
% is set by controls: 0 for no effect and ±100 for the full control effect; potency is the fitted concentration of half-maximal effect.

Runt-related transcription factor 1 (Homo sapiens) + Core-binding factor subunit beta (Homo sapiens), sequence (Q01196 whole entry, looked up): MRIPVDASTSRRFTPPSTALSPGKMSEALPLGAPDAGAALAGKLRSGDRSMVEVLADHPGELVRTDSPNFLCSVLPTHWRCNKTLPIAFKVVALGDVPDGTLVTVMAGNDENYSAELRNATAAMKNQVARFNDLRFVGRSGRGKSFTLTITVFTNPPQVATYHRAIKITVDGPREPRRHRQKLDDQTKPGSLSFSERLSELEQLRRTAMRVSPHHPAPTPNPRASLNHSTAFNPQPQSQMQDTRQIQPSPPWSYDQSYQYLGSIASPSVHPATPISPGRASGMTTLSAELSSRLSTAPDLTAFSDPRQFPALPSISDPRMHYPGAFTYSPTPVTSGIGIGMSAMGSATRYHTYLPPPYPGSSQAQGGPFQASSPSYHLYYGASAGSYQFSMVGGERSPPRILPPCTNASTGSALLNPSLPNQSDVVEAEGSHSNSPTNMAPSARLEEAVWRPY
Runt-related transcription factor 1 (Homo sapiens) + Core-binding factor subunit beta (Homo sapiens), sequence (Q13951 whole entry, looked up): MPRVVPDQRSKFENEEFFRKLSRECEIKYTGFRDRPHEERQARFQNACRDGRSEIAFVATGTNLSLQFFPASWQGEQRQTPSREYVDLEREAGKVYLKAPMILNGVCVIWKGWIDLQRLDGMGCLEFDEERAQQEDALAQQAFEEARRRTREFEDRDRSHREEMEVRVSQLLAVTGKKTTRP

Activity change, negative = inhibition, inactive:
C/C(=N\O)C1CC(CC(=O)O)C1(C)C (stereo not drawn) 5.63%
Cc1nc2ccccc2nc1N1CCCC1 17.1%
O=C(Oc1c(-c2ccccc2)c(=O)n2c3c(cccc13)CC2)c1ccccc1 -10%
Cc1cc(Cl)c2cc3ccccc3cc2n1 -4.05%
CC(C)(C)c1ccc(C(=O)Cn2nc(C(=O)O)c3ccccc3c2=O)cc1 3.83%
CCCCCNc1nc2sc3c(c2c(=O)n1-c1cccc(Cl)c1)CCN(C)C3 10.2%
COc1cccc(/C=N/n2nnnc2N)c1 8.92%
CCN1C/C(=C/c2cccs2)c2nc3ccccc3c(C(=O)O)c2C1 30.8%
Cn1c(SCC(=O)NC(=O)Nc2ccccc2)nnc1-c1ccncc1 -1.38%
Cc1ccc(N/N=C(\C#N)C(=N)N2CCCCC2)cc1 59.2%
O=C(/C=C/c1ccc(O)c(O)c1)c1ccccc1O 15.8%
O=C(CSc1nc2ccccc2n1Cc1ccccc1Cl)N/N=C/c1ccccc1C(=O)O -14.6%
CC(C)N(Cc1ccccc1)C(=O)c1ccc2nsnc2c1 18%
CCC(=O)Nc1cccc(C(=O)OC)c1 1.37%
COc1ccc(C2=NOC(CNC(=S)N3CCOCC3)C2)cc1 (stereo not drawn) 8.59%
O=C1COc2cccnc2N1 -2.97%
Cc1ccc(-n2ncc(-c3nn[nH]n3)c2N)cc1 4.84%
COc1cc(OC)c(OC)cc1/C=N/NC(=O)CCc1c(C)n[nH]c1C 18.8%
O=C(O)c1ccccc1Sc1ccccc1S(=O)(=O)NC1CCCCC1 -9.91%
COc1cc(/C=C/c2nc3ccc([N+](=O)[O-])cc3s2)ccc1OCC(=O)O 18.5%
NC(=O)c1ccc(NC(=O)COC(=O)/C=C/c2ccc3c(c2)OCO3)cc1 21.1%
COc1ccc(/C=C/C(=O)Oc2cc(O)cc(O)c2)cc1 3.35%
CN1C2CCC1CC(NC(=O)c1ccc(Cl)cc1)C2 (stereo not drawn) 10.2%
CC1CCC2(CC1)NC(=S)N(C(C)(C)C)N2 (stereo not drawn) -0.587%
Cc1onc(-c2c(Cl)cccc2Cl)c1C(=O)c1ccc(F)cc1 -0.245%
Nc1nc(NCc2ccco2)nc(NCCO)c1[N+](=O)[O-] 6.69%
CC(/C=N/n1c(-c2ccccn2)n[nH]c1=S)=C\c1ccccc1 -4.6%
c1ccc(-c2n[nH]c(-c3ccccn3)n2)nc1 -1.29% [at 82.4 µM]
CC(=O)Nc1ccc(NS(=O)(=O)c2ccc(C)cc2)cc1[N+](=O)[O-] 31.5%
COc1ccccc1N1C(=O)[C@@H]2[C@H](C1=O)[C@H](C(=O)c1ccc(OC(C)=O)cc1)N1N=CC=C[C@@H]21 21.1%
COCCn1c(-c2ccc(Br)cc2)nc2oc3cc(OC)ccc3c(=O)c2c1=O 13.3%
CCOC(=O)c1cnc2c(F)ccc(F)c2c1Sc1ccccc1 8.39%
C/C(=N\NC(=O)c1cc(-c2cccc([N+](=O)[O-])c2)n[nH]1)c1ccc(F)cc1 24.3%
O=C(CCl)NCCCN(C(=O)C(Cl)Cl)c1ccc([N+](=O)[O-])cc1 20.2%
CC(=O)Nc1ccc(Nc2cc(C(C)C)nc3c(-c4ccccc4)c(C)nn23)cc1 9.96%
CC(=O)Nc1cccc(OCCCNC(=O)c2cccc3ccccc23)c1 6.23%
C/C(=N\NC(=O)Cn1nc(C)cc1C)c1ccc([N+](=O)[O-])cc1 53.1%
COc1cc(C(=O)NC(=S)Nc2ccc3c(c2)OCO3)cc(OC)c1OC 2.92%
COc1ccc(C(=O)NC(=S)Nc2ccc(CN3CCOCC3)cc2)cc1 -9.35%
CN1CCN(C(=O)C23CC4CC(C)(CC(C)(C4)C2)C3)CC1 -9.9%
CCN(CC)S(=O)(=O)c1ccc(/C=C/C(=O)Nc2ccc(N3CCOCC3)cc2)cc1 8.12%
Cc1n[nH]c(C)c1CCC(=O)N/N=C/c1cccs1 15.4%
N/C(CC1CC1(Cl)Cl)=N\OC(=O)c1ccccc1 (stereo not drawn) 1.08%
CCCCC(=O)Nc1ccc(NC(=S)NC(=O)c2ccco2)cc1OC -1.9%
O=C(NN1C(=O)C2CCCCC2C1=O)c1ccco1 (stereo not drawn) -0.159%
COc1ccc(OS(=O)(=O)c2c(C)noc2C)cc1 14.1%
Cc1cc(=O)n2[nH]c(CCC(=O)O)nc2n1 14.9%
CN(C)S(=O)(=O)c1ccc(Cl)c(NC(=O)CN2CCN(Cc3ccc4c(c3)OCO4)CC2)c1 7.92%
Nc1ccc(Oc2ccccc2F)nc1 4.8%

Potency, active:
O=C(O)C1=CC(=C(c2ccc(O)c(C(=O)O)c2)c2ccc(O)c(C(=O)O)c2)C=CC1=O 7.94 µM
O=C(NC(=S)NNC(=O)c1ccccc1O)c1ccco1 3.16 µM
Cc1nc2ccc(NC(=S)N3CCOCC3)cc2nc1C 12.6 µM
Cc1cc(O)c(C=O)c2c1C(=O)Oc1c(COC(=O)/C=C/C(=O)O)c(O)c(C(=O)O)c(C)c1O2 28.2 µM
